Results published in PubChem BioAssay AID1159580 (chemical genetic matrix, 2015).
The whole screen tested about 5,500 compounds, of which about 2,000 (36%) were called active. Not shown: some 18% with an inconclusive outcome. Cut-off read from the data, not from the text of the source: active = normalized growth mostly below about 0.91 (no sharp cut-off); inconclusive = no clear call, values can overlap the other calls; inactive = mostly above about 0.92. The list shows a part of the results.

Assay: chemical genetic growth profiling, strain panel (AID 1159580);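 note: tested at 20 µM; growth read once vehicle control cultures reached saturation at 30 °C; 1 = growth at the plate median or of vehicle wells; lower values mean less growth of the strain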
Conditions: S. cerevisiae deletion strains, growth OD
[1] = locus YAL013W, strain DEP1, stronger effect = lower value
[2] = locus YAL040C, strain CLN3, stronger effect = lower value
[3] = locus YCL061C, strain MRC1 (second series), stronger effect = lower value
[4] = locus YER002W, strain NOP16, stronger effect = lower value
[5] = locus YMR263W, strain SAP30, stronger effect = lower value
[6] = locus YNL175C, strain NOP13, stronger effect = lower value
[7] = locus YNL197C, strain WHI3, stronger effect = lower value
[8] = locus YNL224C, strain SQS1, stronger effect = lower value
[9] = locus YOR083W, strain WHI5 (second series), stronger effect = lower value
[10] = locus YPL055C, strain LGE1, stronger effect = lower value

Measured: normalized growth

c1ccc2nc(C3=NCCN3)ccc2c1
inactive: [1] 0.99 | [2] 1.04 | [3] 0.986 | [4] 0.993 | locus YGR229C, strain SMI1, stronger effect = lower value 0.955 | [5] 0.982 | [6] 0.995 | [7] 0.996 | [8] 0.993 | [9] 1 | [10] 1.01 | locus YPL241C, strain CIN2, stronger effect = lower value 0.987

NC(=O)CN1CC(O)CC1=O (stereo not given)
inactive: [1] 1 | [2] 1 | [3] 1 | locus YDR363W, strain ESC2, stronger effect = lower value 0.995 | [4] 1.01 | locus YGR078C, strain PAC10, stronger effect = lower value 1.02 | locus YJR075W, strain HOC1, stronger effect = lower value 1.01 | [5] 1 | [6] 1.01 | [7] 1.01 | [8] 1 | [9] 1 | [10] 1.01
